Shown is part of a subset that was picked to be rich in hits.
KDM5B inh: inhibitors of human KDM5B histone demethylase. KDM5B demethylase, FDH-coupled NADH fluorescence (FDH is formaldehyde dehydrogenase). Potency, µM (series often up to 57.7 µM), hits mostly inhibitors. AID 1347165. Q9UGL1. 220,000 compounds, 2.6% hits; active means well fitted inhibition curve with a large enough effect; further: 0% is about no effect; nearly all actives have a fitted effect of over 70% in size
Target sequence (Q9UGL1 whole entry, looked up): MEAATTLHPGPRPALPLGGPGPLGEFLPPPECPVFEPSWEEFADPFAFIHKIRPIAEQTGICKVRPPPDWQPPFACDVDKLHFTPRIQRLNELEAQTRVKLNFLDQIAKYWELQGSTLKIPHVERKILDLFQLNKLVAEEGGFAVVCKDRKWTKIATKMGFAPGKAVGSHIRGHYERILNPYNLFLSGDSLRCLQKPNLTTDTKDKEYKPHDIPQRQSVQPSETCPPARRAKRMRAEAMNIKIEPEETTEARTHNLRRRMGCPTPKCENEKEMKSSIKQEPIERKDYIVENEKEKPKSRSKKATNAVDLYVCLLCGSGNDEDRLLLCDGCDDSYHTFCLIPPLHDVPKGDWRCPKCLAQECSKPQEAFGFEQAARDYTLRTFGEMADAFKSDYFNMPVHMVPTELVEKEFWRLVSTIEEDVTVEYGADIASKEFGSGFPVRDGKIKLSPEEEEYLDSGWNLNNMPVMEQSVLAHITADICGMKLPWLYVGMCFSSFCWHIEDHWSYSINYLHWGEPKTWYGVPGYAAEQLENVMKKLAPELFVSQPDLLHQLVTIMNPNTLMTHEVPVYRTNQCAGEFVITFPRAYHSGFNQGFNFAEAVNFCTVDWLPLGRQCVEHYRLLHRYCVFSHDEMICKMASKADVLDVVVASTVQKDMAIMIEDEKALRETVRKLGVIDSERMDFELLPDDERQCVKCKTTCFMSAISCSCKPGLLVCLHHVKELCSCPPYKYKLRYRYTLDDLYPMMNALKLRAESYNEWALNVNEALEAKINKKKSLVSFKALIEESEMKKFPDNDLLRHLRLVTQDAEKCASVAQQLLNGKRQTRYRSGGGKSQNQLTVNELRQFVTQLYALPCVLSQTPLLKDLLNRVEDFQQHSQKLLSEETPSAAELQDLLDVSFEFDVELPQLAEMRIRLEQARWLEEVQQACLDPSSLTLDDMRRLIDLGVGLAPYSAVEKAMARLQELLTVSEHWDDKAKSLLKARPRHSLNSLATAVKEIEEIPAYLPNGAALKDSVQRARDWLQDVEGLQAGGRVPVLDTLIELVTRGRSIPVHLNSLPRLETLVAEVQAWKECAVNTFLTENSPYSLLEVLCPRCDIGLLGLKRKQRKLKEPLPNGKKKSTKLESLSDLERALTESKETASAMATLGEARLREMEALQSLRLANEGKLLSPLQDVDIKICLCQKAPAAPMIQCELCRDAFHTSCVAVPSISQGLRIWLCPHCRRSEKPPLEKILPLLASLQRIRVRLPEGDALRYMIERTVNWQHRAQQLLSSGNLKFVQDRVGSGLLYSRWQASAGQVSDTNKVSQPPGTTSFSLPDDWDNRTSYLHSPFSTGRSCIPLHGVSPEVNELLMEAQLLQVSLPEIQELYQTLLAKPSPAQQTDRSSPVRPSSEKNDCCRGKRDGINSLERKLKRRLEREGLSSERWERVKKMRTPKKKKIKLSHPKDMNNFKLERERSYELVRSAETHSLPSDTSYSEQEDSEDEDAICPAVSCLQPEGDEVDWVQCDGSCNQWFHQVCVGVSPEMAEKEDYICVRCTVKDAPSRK
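Compound dilutions met 200 nM (final) KDM5BΔAP for 10 min at room temperature before substrate addition. The substrate mix held 12.5 µM H3K4me3 with cofactors 25 µM α-ketoglutarate and 50 µM Fe²⁺. NADH signal gain over 30 min defined activity.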
Active calls of the source: *. Potency means the concentration at half of the fitted maximal effect.

What do the screens show for `CCc1ccc(C2=C(C)C(=NCC(=O)Nc3cccc(Cl)c3C)NS2(=O)=O)cc1`?
KDM5B inh: inactive

How did COc1ccc(C(=O)c2c(N)c(C#N)c3n2CCC3)cc1 do in these assays?
KDM5B inh: inactive

What do the screens show for `Cc1ccc(NC(=O)Cn2c(=O)cc(C(=O)N3CCCC3)c3ccccc32)cc1F`?
KDM5B inh: inactive

How did COCc1cccc(-c2n[nH]c3c2CC(=O)N(Cc2ccccc2)C3)c1 do in these assays?
KDM5B inh: inactive

Results for Nc1nnnn1Cc1nnc(SCc2ccccc2Cl)n1-c1ccccc1 ?
KDM5B inh: inactive

Results for CC(C)(C)C(=O)CSc1nnc(COc2ccc(Cl)cc2)n1-c1ccc(Cl)cc1 ?
KDM5B inh: inactive

Results for CCNC(=O)CCc1c(C)nn(-c2ccc(F)cc2)c1Oc1ccccc1C ?
KDM5B inh: inactive

How did O=C(CCc1ncc(-c2ccccc2F)o1)Nc1ccc(N2CCOCC2)cc1N1CCOCC1 do in these assays?
KDM5B inh: inactive

How did CN(C(=O)c1ccc(NC(=O)C2CC2)cc1)C1CCCCC1 do in these assays?
KDM5B inh: inactive

Results for C=CCNC(=O)c1cnn2cc(C)ccc12 ?
KDM5B inh: 39.8µM*

How did O=C1CSc2ccc(S(=O)(=O)Nc3ccccc3Cl)cc2N1 do in these assays?
KDM5B inh: inactive

Results for CC1CCN(C(C)C(=O)Nc2ccc(Cl)cc2C(F)(F)F)CC1 (stereo not given) ?
KDM5B inh: inactive

How did COc1ccccc1CNC(=O)c1csc(NCc2ccccc2)n1 do in these assays?
KDM5B inh: inactive

Results for CN(C)C(=O)N1CCCCC12Cc1ccccc1NC2=O (stereo not given) ?
KDM5B inh: inactive

How did CCCC(=O)N(C)CCOc1ccccc1 do in these assays?
KDM5B inh: inactive

Results for Cc1ccc2c(C(=O)NCc3ccc(Cl)cc3)cnn2c1 ?
KDM5B inh: 35.5µM*

How did Cc1ccc(C(=O)N2CCC3(CC2)CC(c2cccc(C(F)(F)F)c2)=NO3)cc1 do in these assays?
KDM5B inh: inactive

How did COc1ccc(CN(C(=O)c2cc3ccccc3s2)C2CC2)cc1 do in these assays?
KDM5B inh: inactive

What do the screens show for `CC(C)c1noc(-c2cccn3c(CNC(=O)Cc4ccccc4Cl)nnc23)n1`?
KDM5B inh: 25.1µM*

What do the screens show for `O=C(O)/C(=C\c1cccnc1)NC(=O)c1ccccc1`?
KDM5B inh: inactive

What do the screens show for `COCCCN1CC2(CCN(CC(=O)N3CCNCC3)CC2)CC1=O`?
KDM5B inh: inactive

What do the screens show for `NC(=O)Cc1c[nH]c2ncc(-c3ccc(F)cc3)cc12`?
KDM5B inh: 35.5µM*

How did COc1ccc(C(=O)N2CCC3(CC2)CC(c2cccc(C(F)(F)F)c2)=NO3)cc1 do in these assays?
KDM5B inh: inactive

What do the screens show for `O=C(NCCc1ccccc1)N1CCC(c2noc(-c3cccnc3)n2)C1` (stereo not given)?
KDM5B inh: inactive

What do the screens show for `CCOc1ccc(NC(=O)Cn2ccn3nc(-c4ccc(OC)c(OC)c4)cc3c2=O)cc1`?
KDM5B inh: inactive

Results for CC(=O)Nc1ccc(SCC(O)COc2ccccc2C(C)(C)C)cc1 (stereo not given) ?
KDM5B inh: inactive

What do the screens show for `Cc1nn2c(c1-c1ccccc1Oc1ccccc1)N(C(=O)COc1ccccc1)CCC2`?
KDM5B inh: inactive

Results for C[C@@]1(O)CCN(C(=O)CCCS(N)(=O)=O)C[C@@H]1Cc1ccccc1 ?
KDM5B inh: inactive

How did Cc1ccc(NC(=O)N2C[C@@H](F)C[C@H]2C(=O)N2CCc3ccccc3C2)cc1F do in these assays?
KDM5B inh: inactive

What do the screens show for `Cc1nc(N2CCC(NC(=O)c3ccccn3)CC2)cc(C(F)(F)F)n1`?
KDM5B inh: inactive

Results for CCn1ccnc1CNc1ccc(-c2nc(-c3ccccc3C)no2)cn1 ?
KDM5B inh: 28.2µM*

How did COCCCNC(=O)C1CC(=O)N(c2n[nH]c3cccc(F)c23)C1 (stereo not given) do in these assays?
KDM5B inh: inactive

What do the screens show for `CN(C)C(=O)N1CCC2(CC1)CN(C(=O)c1cccc3[nH]ccc13)Cc1ccccc1O2`?
KDM5B inh: 50.1µM*

How did O=C(NCC1CCN(c2cc(-c3ccc(F)cc3)[nH]n2)CC1)c1n[nH]c2c1CCCC2 do in these assays?
KDM5B inh: inactive

Results for CN1CC2(CCN(C(=O)c3ccc4ccccc4n3)CC2)CC1C(=O)N1CCOCC1 (stereo not given) ?
KDM5B inh: inactive

What do the screens show for `CC(OC(=O)C1=NN(C)C(=O)CC1)C(=O)c1c[nH]c2ccccc12` (stereo not given)?
KDM5B inh: inactive

How did c1ccc(-c2nnc3n2CCN(Cc2ccsc2)C3)cc1 do in these assays?
KDM5B inh: inactive

How did Cc1ccc(C(=O)NCCCn2ccnc2)cc1C do in these assays?
KDM5B inh: inactive
